Screening data: PubChem BioAssay, National Center for Advancing Translational Sciences (NCATS)
An excerpt weighted towards active compounds, which were near 4.8% of everything screened.
ATXN2 expr inh = Primary qHTS for Inhibitors of ATXN expression | actives 0.72% (n = 360,000) | HEK-293 ATXN2-luciferase reporter, luminescence, 24 h | Potency, µM (top dose mostly 57 µM), usual class: inhibitors; note: nearly all actives have a fitted effect of over 55% in size
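ATXN2-luciferase reporter cells (luciferase flanked by upstream and downstream ATXN2 gene portions) were treated 24 h at 37 °C with compounds at up to 57 uM. SteadyGlo luminescence gave expression; GF-AFC fluorescence gave viability.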
USP1-UAF1 inh = Inhibitors of USP1/UAF1: Primary Screen; recombinant USP1/UAF1, Ub-Rhodamine cleavage fluorescence; Potency, µM (top dose mostly 57.1 µM), usual class: inhibitors; actives 0.23% (n = 390,000); AID 743255, 2014; note: nearly all actives have a fitted effect of over 60% in size
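1 nM enzyme complex + cpd, 15 min RT; start with Ub-Rho 150nM final; kinetic fluorescence ex 480/em 540, 6 reads q60 s. Buffer 50mM HEPES pH 7.8, 0.5mM EDTA, 0.1 mg/ml BSA, 1mM TCEP, 0.01% Tween-20.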
IL-1B inflam inh = qHTS for Inhibitors of Inflammasome Signaling: IL-1-beta AlphaLISA Primary Screen; THP-1 LPS/ATP IL-1B secretion, AlphaLISA, 16 h; active compounds read low; activity change, % at 57.5 µM; actives 4.7% (n = 360,000); in the data active = activity change below about -50%; inconclusive = mostly about -30% to -49%
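Secreted IL-1B measured by AlphaLISA bead assay after 16 h compound exposure of THP-1 cells; compounds (final up to 57.5 uM) added 1 h before LPS (250 ng/mL) and ATP (1.25 mM) stimulation; lower signal means less secretion.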
USP2a block = qHTS Assay for Inhibitors of Ubiquitin-specific Protease USP2a Using CHOP2 as the Reporter; USP2 core, Ub-CHOP2 coupled fluorogenic reporter, 485/531; Potency, µM (top dose mostly 38.3 µM), actives largely listed as inhibitors; actives 0.01% (n = 330,000); AID 463254, 2010
Target sequence (O75604 whole entry, looked up): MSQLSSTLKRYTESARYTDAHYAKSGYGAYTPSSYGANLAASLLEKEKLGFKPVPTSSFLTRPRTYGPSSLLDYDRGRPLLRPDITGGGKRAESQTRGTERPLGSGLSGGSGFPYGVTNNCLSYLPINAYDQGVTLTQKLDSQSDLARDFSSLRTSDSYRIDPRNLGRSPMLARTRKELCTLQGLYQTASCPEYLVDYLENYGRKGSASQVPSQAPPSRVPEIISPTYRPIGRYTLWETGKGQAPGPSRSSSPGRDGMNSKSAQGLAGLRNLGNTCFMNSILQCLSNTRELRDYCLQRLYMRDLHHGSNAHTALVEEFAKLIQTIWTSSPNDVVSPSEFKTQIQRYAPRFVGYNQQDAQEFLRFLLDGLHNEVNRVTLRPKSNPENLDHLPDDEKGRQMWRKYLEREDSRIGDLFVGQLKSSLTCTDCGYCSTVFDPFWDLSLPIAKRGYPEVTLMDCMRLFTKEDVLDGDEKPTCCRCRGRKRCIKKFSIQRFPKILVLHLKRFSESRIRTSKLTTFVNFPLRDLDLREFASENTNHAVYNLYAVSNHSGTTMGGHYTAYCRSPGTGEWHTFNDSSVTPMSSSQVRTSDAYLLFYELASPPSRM
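USP2 core (10nM final) preincubated 30min RT with compound in 20mM Tris-HCl pH 8.0, 2mM CaCl2, 2mM beta-mercaptoethanol, 0.05% CHAPS; 25nM Ub-CHOP2 plus 25nM reporter substrate added, fluorescence (Ex485/Em531) read after 60min.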
S2 tox = Viability Counterscreen for Primary qHTS for Inhibitors of ATXN expression; S2 cells (HEK-293 line with an ATXN2-luciferase reporter) viability, CellTiter-Fluor protease fluorescence, 24 h; AID 651635, 2014; Potency, µM (titrated, usually from 56.7 µM), actives largely listed as cytotoxic; actives 0.49% (n = 400,000); note: nearly all actives have a fitted effect of over 40% in size
A number is an active result; n = inactive; u = inconclusive; x = no result given; [ ] = dose if it differs, or a comment. Unless noted, calls come from the whole dose curve; as a rule, active = well fitted curve in the direction sought with a large enough effect; inconclusive = small, poorly fitted or top-dose-only effect, or another doubt; inactive = no such curve, though single readings can be large; an effect the other way counts as inactive or inconclusive.

SMILES	ATXN2 expr inh	USP1-UAF1 inh	IL-1B inflam inh	USP2a block	S2 tox
COCc1nc2oc3ccccc3c(=O)c2cc1C(=O)OC	n	n	n	n	n
CNc1ccc(C=C2C=Cc3ccccc32)cc1	n	u	-73	x	u
COc1ccc(NC(=O)Cn2cnc3ccc(S(=O)(=O)N4CCC(C)CC4)cc3c2=O)cc1Cl	n	n	x	x	n
Cc1ccc(Nc2nc(-c3c(C)nc4ccccn34)cs2)cc1	u	n	-87	n	u
COc1ccc(CC(=O)Nc2nc(-c3ccc(F)c(F)c3)cs2)cc1	u	n	-85	n	n
CON(c1nc(Cl)nc(N(C)C)n1)S(=O)(=O)c1ccc(C)cc1	u	n	-63	n	n
CCOc1ccc(OCCC(=O)N(CC)CC(=O)Nc2ccccc2OC)cc1	n	n	n	x	n
CCc1ccc2nc(N=C(N)N)nc(C)c2c1	u	n	-91	n	u
CC(=O)Nc1ccc(S(=O)(=O)N2CCC(C(=O)c3ccc(F)cc3)CC2)cc1	n	n	u	n	n
Cc1cn([C@H]2C[C@H](O)[C@@H](/C=C/C(=O)NCc3ccc4c(c3)OCO4)O2)c(=O)[nH]c1=O	n	x	n	x	n
O=c1[nH]c(C2CCN(S(=O)(=O)c3ccc(C(F)(F)F)cc3)CC2)nc2c1nnn2Cc1ccccc1	u	n	-71	n	n
COc1cc(/C=C/C(=O)OCC(=O)N2c3ccccc3NC(=O)C2(C)C)cc(OC)c1OC	u	n	-65	n	n
Cc1ccc(Cl)cc1N1CCN(Cc2nnnn2Cc2ccco2)CC1	n	n	u	n	u
CCCOc1ccc(C(F)(F)F)cc1NC(=O)c1cc(C)on1	n	n	n	n	n
C=CCNC(=O)/C(C#N)=C/c1c(N2CCN(c3cccc(Cl)c3)CC2)nc2c(C)cccn2c1=O	n	n	n	n	x
CCN(CC)S(=O)(=O)c1cc(NC(=O)Cn2ncc(Cl)c(Cl)c2=O)ccc1C	u	n	-59	n	u
Cc1cc(NC(=O)C2CCCN(S(=O)(=O)c3cccc4nonc34)C2)ccc1Br (stereo not drawn)	x	n	x	x	x
Cc1cc(C)c(Nc2cc(S(=O)(=O)O)c(N)c3c2C(=O)c2ccccc2C3=O)c(C)c1	n	u	-55	n	u
O=S(=O)(c1ccc(S(=O)(=O)N2CCCC2)cc1)N1CCCCCC1	n	n	n	n	n
COc1ccccc1CNC(=O)COc1cc2c(c3oc(=O)cc(C)c13)CCC(C)(C)O2	u	n	-61	n	u
O=C(c1ccccc1)c1cc(Cl)ccc1N1C(=O)C=CC1=O	n	n	-80	n	u
Cc1oc(-c2ccc(Cl)cc2)nc1CN1CCC(C(=O)NCc2cccnc2)CC1	n	n	-58	n	n
COCC(=O)Nc1cc(C(=O)NC2C3CC4CC2CC(O)(C4)C3)cc2nc(-c3ccccc3)n(C)c12 (stereo not drawn)	x	x	x	x	n
Nc1[nH]c(C(=O)c2ccccc2)c(-c2ccc(Br)cc2)c1C(=O)NCCc1c[nH]c2ccccc12	u	x	u	x	22.4µM
CCc1ccc(NC(=O)N2CCC(N3CCN(Cc4ccc(C)cc4)C(=O)C3=O)CC2)cc1	n	n	x	x	n
SMILES	ATXN2 expr inh	USP1-UAF1 inh	IL-1B inflam inh	USP2a block	S2 tox
Cc1cn([C@H]2C[C@H](O)[C@@H](CNCc3ccc(CN(C)S(C)(=O)=O)o3)O2)c(=O)[nH]c1=O	n	u	n	x	u
COc1ccc(/C=N/NC(=O)CSCC(=O)Nc2ccccc2)cc1	n	n	n	n	n
O=C(Nc1nc(-c2ccccn2)cs1)C1CCCC1	n	n	-71.3	n	n
Cn1cc(CN2CCC(C(=O)NC(c3ccc(-c4ccccc4)cc3)c3cnccn3)CC2)c2ccccc21 (stereo not drawn)	n	x	n	x	20µM
COc1ccc(C(CCN2CCCCC2)c2c(OC)cc(OC)c3c(-c4ccccc4)cc(=O)oc23)cc1 (stereo not drawn)	u	n	n	n	22µM
Cc1ccc(C(=O)/C=C/c2cn(CC(O)CN3CCCCCC3)c3ccccc23)cc1 (stereo not drawn)	n	u	x	x	u
CCc1nc2ccc(C(=O)NCc3cc(OC)ccc3OC)cc2nc1CC	x	n	x	x	x
O=C(N/N=C/C(Br)=C/c1ccccc1)c1ccccc1F	n	n	-65	n	n
Cc1nc2ccccc2n1Cc1ccccc1	x	n	n	n	u
